Drawing on PubChem BioAssay AID743343 (Broad Institute, 2014), this text covers outcome for 36 compounds.

Potency and affinity values are given separately. Calls of active or inactive are those of the source. Entries that show only a call come without a potency. How the calls were made is not given here.

The test system of this assay is Drosophila melanogaster bursicon receptor LGR2 (rickets). Description: LGR2 antagonists, dose response, cell-based, HEK293, CRE-luciferase reporter, cherry pick, set 2 (AID 743343). The note with it: bursicon-induced cAMP antagonist; series mostly up to 35 µM. (In general: Reporter assays use an easily measured gene product as a stand-in for the process of interest.)

`CCOC(=O)c1c(C)n(C)c2ccc(OCC(O)CNCCc3ccccc3)cc12` (stereo unspecified): the result was inactive. `Cc1ccc(S(=O)(=O)N2CCCc3nc(-c4ccc(F)cc4)ccc32)cc1`: the result was inactive. Next, `Cc1noc(C)c1S(=O)(=O)Nc1cccc2c1O[C@H](CN(C)C(=O)Nc1ccc(F)cc1)[C@H](C)CN([C@H](C)CO)C2=O`: “inactive”; `O=S(=O)(Nc1ccc(O)c2ccccc12)c1ccc(OC(F)(F)F)cc1`: “inactive”; `CCc1nnc2cccc(Cl)n12`: “inactive”. In the case of `COc1ccccc1CNS(=O)(=O)c1ccc(N2CCCC2)cc1Br`, the result was inactive.

With `CCN(C(=O)COC(=O)C12CC3CC(CC(O)(C3)C1)C2)c1c(N)n(Cc2ccccc2)c(=O)[nH]c1=O`, the outcome was inactive. For the compound `O=C(c1ccc(F)cc1)N1CC(=O)N2[C@@H](CO)[C@@H](c3ccc(C#CC4CCCC4)cc3)[C@@H]2C1`, the compound was classed as inactive. `O=C(C[C@H]1CC[C@H](NS(=O)(=O)c2cccc(F)c2)[C@@H](CO)O1)N1CCCCC1`: the compound was called inactive. For the compound `CCOC(=O)C1=CCN(S(=O)(=O)c2ccccc2C)C1c1cccc(C)c1` (stereo unspecified), the outcome was inactive. In the case of `O=C(NCCOc1ccccc1)[C@@H]1CCCN1C(=O)c1cccs1`, the outcome was inactive. Take `C=CCn1c(SCC(=O)Nc2ncc(Cc3ccc(C)c(Cl)c3)s2)nnc1-c1ccncc1`: the call was inactive. As to `Cn1cnc(S(=O)(=O)N2C[C@@H](O)COC[C@H]3O[C@H](CC(=O)NC4CCCC4)CC[C@@H]32)c1`, the compound was classed as inactive. For `CNCc1ccccc1Sc1ccc(O)c(O)c1`, the compound was classed as inactive.

As for `CC(C)(C)c1nc2ccc(Cl)cn2c1CC1CCCCC1`, the outcome was inactive. For `C[C@@H]1CN([C@H](C)CO)C(=O)Cc2cc(NC(=O)Nc3ccc(F)cc3)ccc2O[C@@H]1CN(C)CC1CCCCC1`, the call was inactive. As for `C[C@@H]1CN([C@H](C)CO)C(=O)CCCn2nncc2CO[C@H]1CN(C)C(=O)Nc1cccc2ccccc12`, the result was inactive. On to `C[C@H]1CN([C@@H](C)CO)C(=O)c2cc(NC(=O)Nc3ccccc3)ccc2O[C@H]1CN(C)Cc1ccc(-c2ccccc2)cc1`, for which the compound was called inactive. In the case of `O=C(Cc1ccccc1Cl)Nc1cccnc1`, the compound was called inactive. With `C[C@H](CO)N1C[C@H](C)[C@@H](CN(C)C(=O)Nc2ccc3c(c2)OCO3)Oc2c(cccc2N(C)C)C1=O`, the result was inactive. On to `CC(C)CCNC(=O)C(c1ccc(O)cc1)N(Cc1cccs1)C(=O)C1COc2ccccc2O1` (stereo unspecified), for which the outcome was inactive.

In the case of `COc1cc(CNCCO)cc(Cl)c1OCc1ccc(Cl)cc1Cl`, the compound was classed as inactive. For `O=c1cc(-c2c(F)c(F)c(F)c(F)c2F)oc2ccccc12`, the compound was called inactive. Next, `Cc1ccc(CNS(=O)(=O)c2ccc3c(c2)CCN3C(=O)CCCC(=O)O)cc1`: “inactive”; `C[C@@H]1CN([C@@H](C)CO)C(=O)c2cccc(NC(=O)Nc3ccc(C(F)(F)F)cc3)c2O[C@H]1CN(C)C(=O)Nc1cccc2ccccc12`: “inactive”. For the compound `C[C@H](CO)N1C[C@H](C)[C@H](CN(C)C(=O)CN2CCOCC2)Oc2ncc(C#CCN(C)C)cc2C1=O`, the result was inactive.

`COc1ccc2[nH]c3c(c2c1)CCN1C(=O)N([C@@H](C)C(=O)NCc2ccc(C)cc2)C(=O)[C@]31C`: the compound was classed as inactive. For the compound `CC(C)N(C(=O)Nc1ccc2nsnc2c1)C(C)C`, the call was inactive.

In the case of `COc1ccc(CCNC(=O)C2CCN(S(=O)(=O)c3ccc(Cl)cc3)CC2)cc1OC`, the call was inactive. On to `CCn1cc(S(=O)(=O)Nc2cccnc2)cn1`, for which the outcome was inactive. As to `COc1ccc(N(CC(=O)NCc2cccs2)S(=O)(=O)c2ccc(C(C)=O)cc2)cc1`, the result was inactive.

Turning to `CC(=O)c1c(C)[nH]c(C(=O)CN2C(=O)NC(C)(c3ccc(C)cc3)C2=O)c1C` (stereo unspecified), the call was inactive. `Cc1cccc(Cn2ncc(Cl)c(Cl)c2=O)c1`: the compound was called inactive.

With `O=C(Cc1ccncc1)NCC[C@H]1CC[C@H](NC(=O)C2CCCC2)[C@H](CO)O1`, the compound was called inactive. As to `CC1CN(C(=O)c2cccc(S(=O)(=O)Nc3cc(Cl)ccc3Cl)c2)CC(C)O1` (stereo unspecified), the compound was called inactive. In the case of `Cc1ccc(S(=O)(=O)Nc2ccc3c(c2)CC(=O)N([C@H](C)CO)C[C@H](C)[C@H](CN(C)Cc2ccc(Cl)c(Cl)c2)O3)cc1`, the compound was classed as inactive.
